Inconclusive results are not listed. The source made the active and inactive calls. Unless noted, the limit is not given here; nearly all actives have AC50 up to about 27 µM.

The nature of the first test: viability loss in pontine glioma line – cell-based, JHH-DIPG-1, MIPE4.0, CellTiter-Glo, qHTS, dose response (AID 1347062).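 As to AC50: cells exposed to compound for two days before readout.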 As to conditions: JHH-DIPG-1 viability, CellTiter-Glo ATP luminescence. (In general: Cellular ATP, detected with luciferase, serves as a proxy for viable cell number.)
For the compound `NS(=O)(=O)c1cc2c(cc1Cl)NC=NS2(=O)=O`, the compound was called inactive.

As for `Cc1ccc(-c2cc(C(F)(F)F)nn2-c2ccc(S(N)(=O)=O)cc2)cc1`, the outcome was inactive.

For the compound `Cc1ccccc1C(OCCN(C)C)c1ccccc1` (stereo not given), the call was inactive.

In the case of `COc1cc2nc(N(C)CCCNC(=O)C3CCCO3)nc(N)c2cc1OC` (stereo not given), the outcome was inactive.

For the compound `N[C@@H](C(=O)N[C@@H]1C(=O)N2C(C(=O)O)=C(Cl)CS[C@H]12)c1ccccc1`, the compound was called inactive.

`Nc1ncn([C@@H]2O[C@H](CO)[C@@H](O)[C@H]2O)c(=O)n1`: the AC50 (in general, the concentration giving half of the maximal activity seen) was 2.96 µM (active).

Regarding `Cc1ncc([N+](=O)[O-])n1CC(C)O` (stereo not given), the result was inactive.

Take `CN1CCCC(n2nc(Cc3ccc(Cl)cc3)c3ccccc3c2=O)CC1` (stereo not given): the AC50 was 2.35 µM (active).

In the case of `CN(CCOc1ccc(CC2SC(=O)NC2=O)cc1)c1ccccn1` (stereo not given), the outcome was inactive.

With `NC(=O)N1c2ccccc2CC(=O)c2ccccc21`, the call was inactive.

As to `CCCNCC(O)COc1ccccc1C(=O)CCc1ccccc1` (stereo not given), the result was inactive.

On to `C/C=C/C(=O)N(CC)c1ccccc1C`, for which the compound was classed as inactive.

As for `CCCCCCNC(=O)n1cc(F)c(=O)[nH]c1=O`, the outcome was inactive.

Take `NC(=O)c1cnccn1`: the outcome was inactive.

`CN(C)CCc1c[nH]c2ccc(C[C@H]3COC(=O)N3)cc12`: the compound was classed as inactive.

On to `COc1ccccc1OCC(O)COC(N)=O` (stereo not given), for which the outcome was inactive.

For the compound `CCn1cc(C(=O)O)c(=O)c2cc(F)c(N3CCN(C)CC3)cc21`, the compound was called inactive.

Regarding `c1ccc2[nH]c(-c3cscn3)nc2c1`, the compound was called inactive.

Turning to `Clc1ccc2c(c1)C(N1CCNCC1)=Nc1ccccc1O2`, the compound was called inactive.

With `CCc1cccc2c3c([nH]c12)C(CC)(CC(=O)O)OCC3` (stereo not given), the call was inactive.

With `O=S(=O)(O)CCS`, the outcome was inactive.

`O=c1[nH]cc(F)c(=O)[nH]1`: the compound was classed as inactive.

The next test in a line: viability loss in pontine glioma line – cell-based, SU-DIPG-IV, MIPE4.0, CellTiter-Glo, qHTS, dose response (AID 1347063; cut-off not given, nearly all actives have AC50 up to about 30 µM;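 also: compound exposure lasted 48 hours before the viability readout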). As to conditions: CellTiter-Glo ATP luminescence.
For the compound `OCCN1CCN(CCCN2c3ccccc3Sc3ccc(C(F)(F)F)cc32)CC1`, the AC50 is 18.7 µM (active).

Regarding `NS(=O)(=O)c1cc2c(cc1Cl)NC=NS2(=O)=O`, the compound was called inactive.

Take `Cc1ccc(-c2cc(C(F)(F)F)nn2-c2ccc(S(N)(=O)=O)cc2)cc1`: the compound was classed as inactive.

`Cc1ccccc1C(OCCN(C)C)c1ccccc1` (stereo not given): the outcome was inactive.

`CCc1nc(N)nc(N)c1-c1ccc(Cl)cc1`: the call was inactive.

Consider `N[C@@H](C(=O)N[C@@H]1C(=O)N2C(C(=O)O)=C(Cl)CS[C@H]12)c1ccccc1`, for which the result was inactive.

Take `Nc1ncn([C@@H]2O[C@H](CO)[C@@H](O)[C@H]2O)c(=O)n1`: the AC50 is 0.935 µM (active).

Take `Cc1ncc([N+](=O)[O-])n1CC(C)O` (stereo not given): the compound was called inactive.

Turning to `Cc1ccc(C)c(OCCCC(C)(C)C(=O)O)c1`, the compound was classed as inactive.

For `CN1CCCC(n2nc(Cc3ccc(Cl)cc3)c3ccccc3c2=O)CC1` (stereo not given), the AC50 is 6.62 µM (active).

As to `Cc1cn([C@H]2C[C@H](N=[N+]=[N-])[C@@H](CO)O2)c(=O)[nH]c1=O`, the compound was called inactive.

In the case of `CN(CCOc1ccc(CC2SC(=O)NC2=O)cc1)c1ccccn1` (stereo not given), the compound was called inactive.

On to `NC(=O)N1c2ccccc2CC(=O)c2ccccc21`, for which the outcome was inactive.

Take `NC(=O)c1cnccn1`: the result was inactive.

For the compound `CN(C)CCc1c[nH]c2ccc(C[C@H]3COC(=O)N3)cc12`, the compound was classed as inactive.

With `CCn1cc(C(=O)O)c(=O)c2cc(F)c(N3CCN(C)CC3)cc21`, the result was inactive.

For the compound `Cn1cnc([N+](=O)[O-])c1Sc1ncnc2nc[nH]c12`, the compound was classed as inactive.

In the case of `c1ccc2[nH]c(-c3cscn3)nc2c1`, the compound was classed as inactive.

As for `Clc1ccc2c(c1)C(N1CCNCC1)=Nc1ccccc1O2`, the result was inactive.

As to `CCc1cccc2c3c([nH]c12)C(CC)(CC(=O)O)OCC3` (stereo not given), the call was inactive.

With `O=S(=O)(O)CCS`, the compound was classed as inactive.

Another test is described as follows: viability loss in pontine glioma line – cell-based, SU-DIPG-XIII, MIPE5.0, CellTiter-Glo, qHTS, dose response (AID 1347064; cut-off not given, nearly all actives have AC50 up to about 23 µM;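 as to AC50: cells exposed to compound for 48 hours before the viability read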). As to conditions: CellTiter-Glo ATP luminescence.
In the case of `OCCN1CCN(CCCN2c3ccccc3Sc3ccc(C(F)(F)F)cc32)CC1`, the AC50 is 9.34 µM (active).

On to `NS(=O)(=O)c1cc2c(cc1Cl)NC=NS2(=O)=O`, for which the outcome was inactive.

`Cc1ccc(-c2cc(C(F)(F)F)nn2-c2ccc(S(N)(=O)=O)cc2)cc1`: the AC50 is 18.6 µM (active).

Take `CN[C@H]1CC[C@@H](c2ccc(Cl)c(Cl)c2)c2ccccc21`: the AC50 is 26.3 µM (active).

As for `Nc1ncn([C@@H]2O[C@H](CO)[C@@H](O)[C@H]2O)c(=O)n1`, the AC50 was 1.66 µM (active).

For `CCCNCC(O)COc1ccccc1C(=O)CCc1ccccc1` (stereo not given), the call was inactive.

Turning to `C/C=C/C(=O)N(CC)c1ccccc1C`, the outcome was inactive.

Take `NC(=O)c1cnccn1`: the call was inactive.

For the compound `COC(=O)Nc1nc2ccc(C(=O)c3ccccc3)cc2[nH]1`, the AC50 is 0.417 µM (active).

For `O=S(=O)(O)CCS`, the call was inactive.

In the case of `O=c1[nH]cc(F)c(=O)[nH]1`, the result was inactive.

The nature of the next test: viability loss in pontine glioma line – cell-based, SU-DIPG-XXV, MIPE5.0, CellTiter-Glo, qHTS, dose response (AID 1347065; cut-off not given, nearly all actives have AC50 up to about 26 µM;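 also: cells exposed to compound for 48 hours before ATP readout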). As to conditions: CellTiter-Glo ATP luminescence.
`OCCN1CCN(CCCN2c3ccccc3Sc3ccc(C(F)(F)F)cc32)CC1`: the AC50 was 7.42 µM (active).

Regarding `NS(=O)(=O)c1cc2c(cc1Cl)NC=NS2(=O)=O`, the outcome was inactive.

Regarding `Nc1ncn([C@@H]2O[C@H](CO)[C@@H](O)[C@H]2O)c(=O)n1`, the AC50 is 2.09 µM (active).

As to `Cc1ccc(C)c(OCCCC(C)(C)C(=O)O)c1`, the outcome was inactive.

`CN(CCOc1ccc(CC2SC(=O)NC2=O)cc1)c1ccccn1` (stereo not given): the compound was called inactive.

Turning to `NC(=O)c1cnccn1`, the compound was classed as inactive.

Take `COC(=O)Nc1nc2ccc(C(=O)c3ccccc3)cc2[nH]1`: the AC50 is 0.332 µM (active).

`Cn1cnc([N+](=O)[O-])c1Sc1ncnc2nc[nH]c12`: the AC50 is 6.61 µM (active).

`c1ccc2[nH]c(-c3cscn3)nc2c1`: the outcome was inactive.

As for `O=S(=O)(O)CCS`, the compound was called inactive.

Turning to `O=c1[nH]cc(F)c(=O)[nH]1`, the outcome was inactive.

Source of the values: PubChem BioAssay.
